# Experimental data: ChEMBL document CHEMBL3988442, “University of Dundee, Small-Polar-MMV Screening Library” (2021)
# Among all 53,000 compounds or so, about 900 (1.7%) showed an effect of 50% or more. The entries come from a sample that favours strong results as a whole.
# Test system: Mycobacterium tuberculosis
# Assay: Cornell - Phenotypic assay to identify agents that inhibit growth of Mycobacterium tuberculosis
# Type: functional
# Design: scale not given: direction of the effect not stated beside the values
# Conditions: 10 mM as filed; unlikely as a test dose
row,SMILES,Percent Effect [%]
1,Cc1nn(C)c2c(NCc3ccncc3)nc(C3CC3)nc12,-8.977
2,NC(=O)c1cn2cc(-c3ccccc3Cl)n(CC3CC3)c(=O)c2n1,14.04
3,Cl.c1csc(-c2noc(C3CNC3)n2)c1,106.9
4,COc1ccc2nnc(C(=O)NCC3CCCC3)nc2c1,39.03
5,COc1cc(N2CCC3(CCN(Cc4csc(C)n4)C3)CC2)ncn1.O=C(O)C(F)(F)F,24.59
6,Cc1nccn1CCCn1cncc1-c1ccc2c(c1)CCC(C)N2C.Cl (stereo not given),54.25
7,Cc1cc(C(=O)NC2CCN(CC(N)=O)CC2)nn1C(C)(C)C,11.5
8,COCCNC1(c2ccc(Cl)cc2)CCOCC1,-43.32
9,O=C(NCCNc1ncccn1)c1ccc(Br)cc1,-16.37
10,CCC1c2ccccc2CCN1CCNS(C)(=O)=O (stereo not given),-0.3963
11,CCOc1ccc(NC(=O)c2oc(CC)cc2C)cc1CO,34.25
12,CC(=O)N1CCN(c2nc3c(cnn3C(C)(C)C)c(=O)[nH]2)CC1,26.42
13,COCC(=O)N1CCCCC1c1nc(CN(C)C(C)=O)cc(N(C)C)n1 (stereo not given),-40.24
14,CNC(=O)C1CN(C)CCN(C(=O)CCn2nnc3ccccc32)C1 (stereo not given),37.61
15,CCn1nccc1CN(C)c1nc(N)nc2c1nc(C)n2C,-2.939
16,CC(Cn1cncc1-c1cnn(C2CCCCC2)c1)N1CCCCC1.Cl (stereo not given),-3.197
17,COCC1CCN(c2nc(C(C)(C)C)nc3c2cnn3C)C1 (stereo not given),57.26
18,Cc1cnc(-c2nc(O)c3c(n2)CN(C(=O)C2CCOC2)CC3)cn1 (stereo not given),13.55
19,Cc1nc(N2CCOCC2)nc(C)c1NC(=O)Cc1ccc(Cl)cc1,-26.81
20,COCCNS(=O)(=O)c1ccc(CNc2ncccc2C#N)cc1,9.617
21,CCc1sc(-c2nnc(CNCCn3cc(C)cn3)o2)cc1C,69.26
22,CCc1noc(C(C)N2CCN(CC(C)C)CC2)n1 (stereo not given),-14.43
23,Cc1nnsc1C(=O)NCc1nn(C2CCCC2)c2c1CCCC2,22.48
24,COC(=O)c1ccc(NCc2csc(C)n2)cc1Cl,15.32
25,O=C1CC(c2ccccc2)c2sc(C(=O)O)c(-c3ccccc3)c2N1 (stereo not given),17.04

row,SMILES,Percent Effect [%]
1,c1cnc2[nH]c(C3CCCC3)c(CN3CCCCC3)c2c1,34.75
2,Cc1cc(C)n2ncc(CN3C[C@@H](O)[C@H](Oc4ccccc4)C3)c2n1,0.3545
3,O=C(O)C(F)(F)F.O=C([C@@H]1CCO[C@@H]2CCN(Cc3ccsc3)C[C@@H]21)N1CCCC1,13.31
4,CN(C)c1ncccc1CNC(=O)CCNc1ncccn1,29.98
5,CC(C)c1nn(C)c(N(C)C)c1CNCC(O)COc1ccccc1 (stereo not given),51.29
6,CCn1cnnc1C1CCN(C(=O)c2ccc(OC(C)C)nc2)CC1,22.89
7,CN(C)C(=O)N1C[C@@H]2CC[C@H](C1)N(Cc1nnc(-c3ccco3)o1)C2,-11.16
8,COc1cccc(N2CCC(CNCc3cccc(C#N)c3)C2)c1 (stereo not given),63.04
9,Cc1cccc(NC(C)C(=O)Nc2nccs2)c1 (stereo not given),6.251
10,CNS(=O)(=O)CC(=O)N1CCCc2cc(Br)ccc21,-18.99
11,O=C(c1cc(C2CC2)on1)N1C[C@H]2CC[C@](O)(c3ccccc3F)[C@H]2C1,7.092
12,COCCn1c2c(ccc1=O)CCN(C(=O)C1CC=CC1)CC2,18.02
13,COc1ccc(Oc2ccc(C(F)(F)F)cn2)cc1CN1CCCC1,50.99
14,Cc1cnc(NS(=O)(=O)c2ccccc2)s1,18.01
15,CC(=O)N1CCN(C(=O)Nc2ccccc2Cl)[C@H]2CS(=O)(=O)C[C@H]21,4.723
16,CN(C(=O)c1ccon1)[C@@H]1CCC[C@@H](Oc2ccccc2)[C@@H]1O,-13.46
17,Cc1n[nH]c(C)c1CCC(=O)N[C@@H]1CCC[C@@H](Oc2ccccc2)[C@@H]1O,-14.05
18,CC(C)NC(=O)Nc1nc2c(s1)CN(C(=O)NCc1cccs1)CC2,53.32
19,CC(C)C(=O)N1CCC(NCc2c(C(C)C)nn(C)c2N(C)C)CC1,31.79
20,COc1cc(C(=O)N2CC3(CCNCC3)c3cc(Cl)ccc32)ccn1.O=C(O)C(F)(F)F.O=C(O)C(F)(F)F,15.78
21,CC(C)c1nc(N2CCN3CCCC3C2)c2cnn(C)c2n1 (stereo not given),62.47
22,CC(C)(C)S(=O)(=O)c1ccc(N2CCC(n3cncn3)CC2)cn1,-14.59
23,CNC(=O)CC1CCN(C(=O)NCc2cn3c(C)cccc3n2)CC1,20.05
24,CC1c2ccc(F)cc2CCN1C(=O)c1nc(=O)[nH][nH]1 (stereo not given),10.03
25,OC[C@H]1CCCN1c1nccc(-c2c[nH]nc2C2CCCCC2)n1,4.191
